# Source: PubChem BioAssay AID1347056 (Sanford-Burnham Center for Chemical Genomics, 2019)
# The campaign covered roughly 360,000 compounds. About 3,600 (1%) were called active. The list comes from a sample in which actives are over-represented; it also holds similar structures and randomly drawn compounds. A number with no mark means an inactive call.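 The calls were made as follows: active = compounds whose plate-normalised and pattern-corrected inhibition of the luciferase reporter signal at the single screening dose is 50% or more; inactive = the rest.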
# Experiment: TROY pathway blockers in reporter cells – Q293 LMP1-TROYcd cells, NF-kB luciferase, uHTS, primary screen (AID 1347056)
# Conditions: 4 h, at 10 µM, stronger effect = higher value
row,Structure (SMILES),inhibition
1,Fc1ccccc1-c1cc2cc3c(cc2cn1)OCO3,-40.9%
2,Cc1cccc(CC(=O)N2CCN=C2SCc2ccc([N+](=O)[O-])cc2)c1,-7.77%
3,O=C(CCc1[nH]c2ccccc2c1Sc1ccccc1)N(CCO)CCO,7.74%
4,O=C1CCCN1C(=O)COc1ccc([N+](=O)[O-])cc1,9.48%
5,O=C(NC(=S)Nc1cc(C(F)(F)F)ccc1N1CCOCC1)c1ccc(-c2cccc(Cl)c2)o1,-13.2%
6,Cc1ccnc(NC(=O)c2ccc(Cl)c([N+](=O)[O-])c2)c1,-25.6%
7,COc1cc2c(cc1OC)CN(C(=O)c1cc(S(=O)(=O)N3CCCCC3)ccc1Cl)CC2,-16.5%
8,Cc1ccc(SCC(=O)c2cc(C)c(OC(=S)N(C)C)c(C)c2)cc1,63.3% (active)
9,Nc1nc(Br)c2ccccc2c1-c1ccc(F)cc1,14.8%
10,COC(=O)[C@@]1(Sc2ccc(C)cc2)CC(=O)N(c2cccc(SC)c2)[C@@H]1c1ccccc1,-0.08%
11,COc1cccc(CCNC(=O)c2cccc(NC(=O)C3=C(C)OCCS3)c2)c1,13.6%
12,O=C(Nc1cccc(S(=O)(=O)Nc2ccc(Cl)cc2)c1)c1ccc2c(c1)OCCO2,56.2% (active)
13,C[C@H](CO)N1C[C@H](C)[C@H](CN(C)C(=O)Nc2ccc3c(c2)OCO3)Oc2ncc(Br)cc2C1=O,6.4%
14,CC1CCCN(C(=O)Cn2c(=O)oc3ccccc32)C1 (stereo not drawn),-6.27%
15,Cc1cc(=O)oc2c(C)c(OCC(=O)NCCc3ccc(S(N)(=O)=O)cc3)ccc12,-2.4%
16,N/C(=N\OC(=O)CCC1CCCCC1)c1ccccn1,-40.4%
17,CC(=O)c1c(C)[nH]c(C(=O)COC(=O)c2cccc(S(=O)(=O)N(C)c3ccccc3)c2)c1C,71% (active)
18,CN(C)C(=O)c1cccc(-c2cnc3sc(NCc4ccc5c(c4)OCO5)nn23)c1,51.8% (active)
19,CSc1nnc(NC(=O)c2nc(S(=O)(=O)Cc3ccc(C)cc3)ncc2Cl)s1,-5.7%
20,C=CCn1c(C)cc(C2=NNC(=NCC)SC2)c1C,88% (active)
21,O=C1N[C@H](Cc2c[nH]c3ccccc23)COC(=O)[C@H](Cc2ccc(F)cc2)C/C=C\C[C@H]1CC(=O)N(CCO)Cc1ccccc1,19%
22,COc1ccc(C)cc1NC(=O)CSc1cccc[n+]1[O-],13%
23,COc1ccc(S(=O)(=O)N(C)C[C@H]2Oc3ccc(NS(=O)(=O)c4cccs4)cc3CC(=O)N([C@H](C)CO)C[C@H]2C)cc1,-24.6%
24,Cc1cc(Cl)c(S(=O)(=O)NCC2CCCO2)cc1OCC(N)=O (stereo not drawn),-1.29%

row,Structure (SMILES),inhibition
1,Cc1cc(CNC(=O)C2CCC(=O)N(CCc3ccc(Cl)cc3)C2)no1 (stereo not drawn),-13%
2,N#CCSc1nc2c(c(=O)n1Cc1ccccc1)C1(CCCC1)Cc1ccccc1-2,3.7%
3,O=C(O)c1cc(S(=O)(=O)N2CCCCCC2)c(Cl)cc1Cl,0.33%
4,Cc1cccc(NS(=O)(=O)c2ccc(-c3cnc(C4CC4)o3)cc2)c1,50.5% (active)
5,CN(C(=O)Nc1ccc(Cl)cc1)n1cnc2ccccc2c1=O,-48.7%
6,CC(Nc1nc(N2CCCC2)nc2ccccc12)c1ccccc1 (stereo not drawn),5.36%
7,Cc1cccc(-n2c(=O)c3c(C)c(C)sc3n(CC(N)=O)c2=O)c1,2.94%
8,COc1ccccc1-n1nnnc1S(=O)(=O)Cc1ccc(Cl)cc1,68.3% (active)
9,CC1(C)Cc2c(sc(NC(=O)C(=O)NCC3CCCO3)c2C(=O)O)CO1 (stereo not drawn),-13.6%
10,CN(c1ccccc1)S(=O)(=O)c1ccc(Cl)c(C(=O)OCC(N)=O)c1,-2.16%
11,CCOc1c2ccc(C(=O)NC3CCCc4ccccc43)cc2nn1CC (stereo not drawn),2.7%
12,O=C(NN=Cc1ccc2c(c1)CCC2)c1ccccc1O,-55%
13,Cc1ccc(CNC(=O)C2(C(F)(F)F)C/C(=C\Cc3ccccc3)CCCO2)o1 (stereo not drawn),6.34%
14,CN(Cc1cn(Cc2ccc(C(F)(F)F)cc2)nn1)C1CN(Cc2cn(Cc3ccc(C(F)(F)F)cc3)nn2)S(=O)(=O)C1 (stereo not drawn),14.4%
15,CSc1ncccc1C(=O)Nc1nc2ccc(F)cc2s1,54.6% (active)
16,CCOC(=O)c1c(C)oc2cc(Br)c(OCC(N)=O)cc12,8.9%
17,NC(=O)c1cc(S(=O)(=O)N2CCCC2)ccc1OCc1ccc(F)cc1,-16.9%
18,COc1ccc(C(C#N)=C2C=CC(=NO)c3ccccc32)cc1,69.6% (active)
19,CC(C)(C)c1nc2ccccc2c(=O)n1N1C(=O)c2ccccc2C1=O,12.4%
20,Cc1ccc(S(=O)(=O)N(CC(=O)Nc2cccc([N+](=O)[O-])c2)Cc2ccc(Cl)cc2)cc1,44.3%
21,O=C1CSC(=S)N1c1ccc(Cl)c(Cl)c1,33.2%
22,CCOC(=O)[C@]12CCC=C1N(Cc1ccco1)C(=O)[C@H](CC(=O)N1CCSCC1)C2,-1.7%
23,CCS(=O)(=O)N1Cc2ccccc2CC1C(=O)Nc1nc2ccc(F)cc2s1 (stereo not drawn),42.9%
24,O=C(Nc1ccccc1)Nc1nnc(COc2ccccc2F)s1,53.5% (active)

row,Structure (SMILES),inhibition
1,COc1ccc(-c2nn(-c3ccccc3)cc2/C=C2/SC(=S)N(CCCC(=O)O)C2=O)c(C)c1,58% (active)
2,CCOc1ccc(C(=O)Nc2cc(Cl)ccc2-n2cncn2)cc1OC,-3.58%
3,C=CC[n+]1c(-c2ccc(C)cc2)csc1NNC(=O)Nc1ccccc1,25.5%
4,Cc1ccc(C(=O)N/C(=C\c2ccc(F)cc2)C(=O)NCCN2CCOCC2)cc1,-5.95%
5,CC(=O)c1ccc(NC(=O)C(C)OC(=O)c2ccc(NS(=O)(=O)c3ccc4[nH]c(=O)[nH]c4c3)cc2)cc1 (stereo not drawn),-12.5%
6,CC(C)C[C@H]1CNC(=O)C(=O)N1C[C@H]1CCCN1C[C@H](Cc1ccc(O)cc1)N1C[C@H](CC(C)C)N(CC2CCCCCC2)C(=O)C1=O,-20.6%
7,O=C1COc2ccc(C(=O)CSc3ccc(Br)cc3)cc2N1,6.67%
8,C/C(=N\NC(=O)Cc1ccccc1[N+](=O)[O-])c1cccnc1,-4.21%
9,C=C(C)CNC(=O)c1ccc(OC2CCN(C(=O)COC)CC2)cc1,-21.5%
10,O=S1(=O)CC(NCc2ccccc2)C(Nc2ccc(Cl)cc2)C1 (stereo not drawn),57% (active)
11,O=C(Nc1ccc(Cl)c(C(F)(F)F)c1)C1Cc2c(-c3ccccc3Oc3ccccc3)ccnc2O1 (stereo not drawn),16.3%
12,COc1ccccc1C(=O)NC(=S)Nc1ccccc1N1CCCCC1,50.5% (active)
13,CN(CCO)c1ccc(/C=N/Nc2nncc3ccccc23)cc1,-22.8%
14,CCc1ccccc1NC(=O)CN(c1ccc(OC)cc1OC)S(=O)(=O)c1ccccc1[N+](=O)[O-],1.82%
15,NS(=O)(=O)c1cccc(NC(=O)COC(=O)c2cc([N+](=O)[O-])ccc2N2CCCC2)c1,-3.22%
16,COc1ccc(S(=O)(=O)N2CCC(C(=O)OCC(=O)c3ccccc3)CC2)cc1[N+](=O)[O-],-4.41%
17,Cc1ccccc1OCCC(=O)Nc1c(C)n(C)n(-c2ccccc2)c1=O,1.55%
18,CC(=O)Nc1ccc(S(=O)(=O)N2CCC(N(C)CCC(C)C)CC2)cc1,15.7%
19,COc1ccc(C2=NO[C@@H]3C(=O)N(Cc4ccccc4)C(=O)[C@H]23)cc1OC,-14.4%
20,CCN(CC)C(=O)c1nc[nH]c1C(=O)N(C)Cc1ccccc1,-9.82%
21,Cn1nccc1C(=O)NC1CCCc2c1cnn2-c1ccc(F)cc1F (stereo not drawn),28%
22,Cc1cccc(C(=O)Nc2ccccc2-c2nnn(CC(=O)Nc3ccc4c(c3)OCCO4)n2)c1,6.18%
23,CCCCCCc1cc2cc(-c3nnc(-c4ccccc4)o3)c(=O)oc2cc1O,61.6% (active)
24,c1ccc(COc2nsnc2N2CCOCC2)cc1,11%

row,Structure (SMILES),inhibition
1,CCOC(=O)c1cnc(SCc2nc(N)nc(Nc3ccc(OC)cc3)n2)nc1N,-4.61%
2,O=C(COc1ccc(Br)cc1F)NCC1(N2CCCCC2)CCCCC1,-6.39%
3,Cc1ccccc1OCC(=O)Nc1nc(C)c(C(=O)N(C)C)s1,-13.4%
4,CC1CCN(C(=O)c2ccc3c(=O)n4c(nc3c2)CCCCC4)CC1,5.45%
5,COc1ccc(CCNc2cc(N3CCN(C(=O)c4ccccc4OC)CC3)ccc2[N+](=O)[O-])cc1OC,64% (active)
6,COc1nc(NC2CCCCC2)nc(N2CCCCCC2)n1,51.7% (active)
7,Cc1csc(NC(=O)NC2(C(F)(F)F)Oc3ccccc3O2)n1,-1.84%
8,COc1ccc(C(C)=O)cc1CN1C(=O)NC2(CCCCC2C)C1=O (stereo not drawn),19%
9,Cc1nn(C(C)(C)C)c(OC(=O)CC(C)C)c1S(=O)(=O)c1ccccc1,12.4%
10,c1c2c(cc3sc(N4CCCCC4)nc13)OCCO2,72.6% (active)
11,Cc1ccc(S(=O)(=O)N(CC(O)CN2C(=O)NC(C)(C)C2=O)c2cccc([N+](=O)[O-])c2)cc1 (stereo not drawn),4.48%
12,CN(CC(=O)NC1CCCC1)S(=O)(=O)c1cnc[nH]1,7.95%
13,CCOC(=O)c1c(-c2ccccc2)oc2cc(Br)c(O)c(C=O)c12,74.6% (active)
14,CC(C)CCNC(=O)c1ccc2c(Cl)c3c(nc2c1)CCC3,55.3% (active)
15,CCCS(=O)(=O)NC(=O)C1(C)CCN(C(=O)c2sccc2C)C1 (stereo not drawn),-21%
16,COc1ccc(CNC(=O)CN(c2ccc(OC)c(Cl)c2)S(=O)(=O)c2ccc(C)cc2)cc1,-0.8%
17,O=C(Nc1nnc(COc2ccccc2)s1)Nc1ccccc1F,-7.72%
18,COc1cc2c(C(=O)O)c(C)n(C)c2c2ccccc12,6.89%
19,O=C(C1CCN(c2nnc(-n3cccc3)s2)CC1)N1CCc2ccccc2C1,22.4%
20,Cc1ccc2c(c1)N(CC(=O)N(Cc1ccccn1)Cc1ccco1)C(=O)C(C(C)C)O2 (stereo not drawn),4.87%
21,Cc1cccc(N2CCN(S(=O)(=O)c3ccc(-c4cc(C)no4)s3)CC2C)c1 (stereo not drawn),-15%
